Bioassay records deposited in PubChem BioAssay by several laboratories.
The list is not random: actives were taken first. Their share in the collection is about 4.8%.
TIM10 inh: growth inhibitors of isogenic TIM10 control yeast, primary screen, counter-screen for tim10-1 yeast inhibitor project, luminescence, uHTS | AID 463195, 2010 | S. cerevisiae TIM10 strain growth, BacTiter-Glo luminescence, 24 h | hit rate 1.4% among 330,000 | inhibition, % at 10 µM;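 active = inhibition of 40% or more at the single tested concentration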;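 also: wild-type TIM10 isogenic control strain grown at permissive 25 °C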
PfHsp90 set2: growth inhibition of PfHsp90-expressing yeast, primary screen, antimalarial PfHsp90 inhibitor project, S. cerevisiae, BacTiter-Glo luminescence, single point, set 2 | BacTiter-Glo ATP, 48 h; yeast lacking PDR1 and PDR3 efflux regulators | inhibition, % at 9.4 µM | hit rate 0.32% among 310,000;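 active = every replicate shows inhibition above about 80%, whatever the replicate mean, limit read from the data; inconclusive = mean inhibition reaches the set limit but some replicate falls short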
NALP1 inh: NALP1 inflammasome inhibitors in reconstituted yeast, colorimetric, S. cerevisiae, triplicate retest; hit rate 0.61% among 280,000; AID 2071, 2009; inhibition, % at 10 µM; S. cerevisiae NALP1/ASC/caspase-1 growth, X-gal OD620, 72 h; in the data active = inhibition mostly above about 24%, no sharp cut-off; inactive = mostly below about 32%
SKKanGAS inh: S. pyogenes SKKanGAS growth inhibitors in kanamycin, primary screen, streptokinase expression inhibitor project, SKKanGAS strain, BacTiter-Glo luminescence. 6 h. inhibition, % at 7.5 µM. hit rate 1.3% among 300,000. AID 1662, 2009;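 active = mean replicate score, as percent of positive control median, at least 50; inconclusive = mean below 50 but one replicate at or above 50; inactive = mean and every replicate below 50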;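 also: strain carries kanamycin resistance gene driven by streptokinase promoter and grows in 40 µg/ml kanamycin; loss of luminescence reflects streptokinase promoter inhibition or plain growth inhibition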
tim23-1 inh: growth inhibitors of tim23-1 mutant yeast, primary screen, luminescence, uHTS; S. cerevisiae tim23-1 growth, BacTiter-Glo luminescence, 24 h; inhibition, % at 20 µM; hit rate 1.3% among 330,000; AID 463212, 2010;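 active = growth inhibition of the mutant yeast at or above 50%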;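 also: temperature-sensitive mutant grown at 25 °C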
tim10-1 inh: growth inhibitors of tim10-1 mutant yeast, primary screen, luminescence, uHTS. hit rate 2.2% among 330,000. inhibition, % at 20 µM. S. cerevisiae tim10-1 ts strain growth, BacTiter-Glo, 24 h;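 active = inhibition of at least 40%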;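 also: mutant grown at 25 °C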
Large screens that a line does not name were inactive.

COc1ccc([N+](=O)[O-])cc1/C=N/Nc1nc(N2CCCCC2)nc(N2CCCCC2)n1	none
O=c1cc(N2CCCCC2)c(-c2ccccc2)nn1Cc1ccc(Cl)cc1	SKKanGAS inh 94
CCOC(=O)c1ccc(NC(=O)c2nc[nH]c2C(=O)NCCCCNC(=O)c2[nH]cnc2C(=O)Nc2ccc(C(=O)OCC)cc2)cc1	none (no result: NALP1 inh, SKKanGAS inh)
Cc1ccccc1Nc1nnc(SCc2cc(=O)n3ccsc3n2)s1	NALP1 inh 27
C#CCSc1cc(C(F)(F)F)nc(-c2ccccn2)n1	none
O=C(c1cccc(Cl)c1)N1CCN(c2ncnc3c2cnn3-c2ccccc2)CC1	NALP1 inh 25
Cn1cc(C(=O)c2ccc(Cl)cc2Cl)cc1C(=O)N/N=C(\N)COc1cccc(C(F)(F)F)c1	SKKanGAS inh 59
COc1ccccc1N1CCN(CCOc2c(OC)cccc2OC)CC1	NALP1 inh 28 (no result: PfHsp90 set2)
CC1CCc2nc(NC(=O)C3CCCO3)sc2C1 (stereo not drawn)	NALP1 inh 33
Cn1c(N)c(C(C[N+](=O)[O-])c2c(F)cccc2Cl)c(=O)n(C)c1=O (stereo not drawn)	NALP1 inh 44
O=C(CC(c1ccc(F)cc1)c1ccco1)N1CCOCC1 (stereo not drawn)	none (no result: NALP1 inh)
O=C(N/N=C/c1c(O)n(-c2ccccc2Cl)c(=O)c2ccccc12)c1cccnc1	SKKanGAS inh 71 (no result: TIM10 inh, tim23-1 inh, tim10-1 inh)
Cc1c(/C=N/Nc2nc3ccccc3[nH]2)c2ccccc2n1C	SKKanGAS inh 88.2 (no result: NALP1 inh)
CCSc1nnc(Cc2cc(=O)[nH]c(=O)[nH]2)n1-c1cc(C)ccc1C	NALP1 inh 28
N#Cc1nc(-c2ccc(Cl)cc2)oc1NCC1CCCO1 (stereo not drawn)	none
O=C(Cn1nnc(-c2cc(Cl)ccc2-n2cnnn2)n1)N1CCCc2ccccc21	none
CN(Cc1ccccc1)S(=O)(=O)c1ccc(C(=O)Nc2nnc(C3CC3)o2)cc1	SKKanGAS inh 79
COc1ccccc1OCC(=O)NCCSCc1ccccc1Cl	NALP1 inh 51
CN1C(=O)[C@H]2[C@@H](C3CC3)N3C(=O)CN(CCO)C(=O)[C@@]3(Cc3ccccc3)[C@H]2C1=O	none
COC(=O)c1ccc(NC(=O)CO/N=C2\CCCc3nonc32)cc1	none
O=C1Oc2ccccc2C(=O)/C1=C/N1CCN(c2ccccc2F)CC1	none (no result: PfHsp90 set2)
C/C(=N/NC(=O)c1cccs1)c1c(C)[nH]n(-c2nc3ccccc3s2)c1=O	SKKanGAS inh 55
Cc1ccc2sc(N(CCCN(C)C)C(=O)CCS(=O)(=O)c3ccccc3)nc2c1C	NALP1 inh 84
CC(C)Cc1nnc(NC(=O)CCC(=O)NC2CC2)s1	NALP1 inh 37.6
COC(=O)c1ccc(C)cc1C1CN=NC12Cc1cc(C)ccc1C2=O (stereo not drawn)	none (no result: TIM10 inh, NALP1 inh, SKKanGAS inh, tim23-1 inh, tim10-1 inh)
CC(C)c1ccc(NC(=O)C[n+]2ccn(C3=C([O-])c4ccccc4C3=O)c2)cc1	none
COc1ccc(NC(=S)N(C(C)C)C2CCN(C(C)C)CC2)cc1Cl	NALP1 inh 47 (no result: PfHsp90 set2)
Cc1ccc(C(=O)N/N=C/c2cccc(OC(=O)/C=C/c3ccco3)c2)cn1	none
Cc1cc(C(=O)N/N=C/c2cc(Br)cc([N+](=O)[O-])c2O)c2ccccc2n1	SKKanGAS inh 106
Cc1ccccc1-n1c(SCC(=O)NC(N)=O)nc2sc(-c3ccccc3)cc2c1=O	SKKanGAS inh 86
CCCn1c(/C=N/Nc2nc3ccccc3[nH]2)nc2ccccc21	none (no result: TIM10 inh, SKKanGAS inh, tim23-1 inh, tim10-1 inh)
c1ccc(N(c2ccccc2)c2nc(N3CCCC3)nc(-n3ccnc3)n2)cc1	SKKanGAS inh 79
COc1ccc(Nc2nc(NN)nc(Nc3ccc(OC)cc3)n2)cc1	SKKanGAS inh 49.9
COC(=O)c1cccc(NC(=S)Nc2ccccc2Cl)c1	none (no result: NALP1 inh)
OC(Cn1cncn1)(c1ccccc1)c1ccccc1	PfHsp90 set2 92
COc1cccc(-c2nnc(NC(=O)c3ccc(S(=O)(=O)N4CCOCC4)cc3)o2)c1	SKKanGAS inh 88
CCN(CC)c1ccc(-c2nn3c(-c4n[nH]c5c4CCC5)nnc3s2)cc1	SKKanGAS inh 85
CCOC(=O)C1(CC2CCCCO2)CCN(Cc2cc(F)ccc2-n2cccn2)CC1 (stereo not drawn)	none
CCC(=O)N1CCCc2cc(S(=O)(=O)N3CCN(C4CCCCC4)CC3)ccc21	none
Cc1ccsc1/C=C1/NC(=O)N(Cc2ccc(F)cc2)C1=O	NALP1 inh 34
CN(c1ccccc1)c1nc(N2CCCC2)nc(-n2ccnc2)n1	SKKanGAS inh 52
O=C1c2oc3ccc(Cl)cc3c(=O)c2C(c2cccc(Br)c2)N1CCO (stereo not drawn)	none
COc1ccc(CSc2nnc(N)s2)cc1F	none
CCNC(=O)COC(=O)CCC(=O)c1cccs1	none
CC1CCC2(CC1)NC(=O)N(CC(=O)Nc1ccc3c(c1)CCC3)C2=O (stereo not drawn)	none (no result: NALP1 inh)
Cc1ccc(-c2cc(C(=O)N3CCCCCC3)no2)cc1	none
Cc1cc(S(=O)(=O)Nc2ccc(C(=O)NCC(c3ccccc3)N(C)C)cc2)ccc1F (stereo not drawn)	NALP1 inh 29
O=c1c(-c2ccco2)[n+]([O-])c2ccccc2n1OCc1c(F)cccc1F	none
Cc1cc(=O)oc2cc(OCC(=O)OCc3nnc(-c4ccccc4)o3)ccc12	none
O=C(Nc1ccc(Cl)cc1)c1cc2c(cc1O)[nH]c1ccccc12	SKKanGAS inh 100
CCCOc1ccc(N2C(=O)CC(N3CCC(C(=O)OCC)CC3)C2=O)cc1 (stereo not drawn)	PfHsp90 set2 105
O=C(NNC(=O)c1ccccc1OCc1ccc(F)cc1)c1ccccc1O	SKKanGAS inh 93
O=C(Nc1ccccc1)N1CCN(S(=O)(=O)c2ccccc2)CC1	none
O=C(Nc1nnc(C2=COCCO2)o1)c1ccc(S(=O)(=O)N2CCOCC2)cc1	none
COc1ccc(CNC(=O)CN2C(=O)COc3ccc(S(=O)(=O)N4CCCC4)cc32)cc1	none
O=C1Nc2cc(Cl)cnc2N2CCCC12 (stereo not drawn)	none
OCCN1CCN(Cc2cc(Cl)c3cccnc3c2O)CC1	none
